The values that follow come from PMC7862700, “An all-to-all approach to the identification of sequence-specific readers for epigenetic DNA modifications on cytosine”.

Holding throughout (experiment): DAPPL (digital affinity profiling via proximity ligation, sequencing); 10 mM Tris-HCl pH 7.5, 50 mM NaCl, 1 mM DTT, 4% glycerol, room temperature, 30 min; GST-TFs on glutathione beads, 16-mer random dsDNA library, 0.1% formaldehyde crosslink after washing; high values mean tight binding
The target in one experiment is T1, FEV (Homo sapiens, UniProt Q99581 1-238).
T1 sequence: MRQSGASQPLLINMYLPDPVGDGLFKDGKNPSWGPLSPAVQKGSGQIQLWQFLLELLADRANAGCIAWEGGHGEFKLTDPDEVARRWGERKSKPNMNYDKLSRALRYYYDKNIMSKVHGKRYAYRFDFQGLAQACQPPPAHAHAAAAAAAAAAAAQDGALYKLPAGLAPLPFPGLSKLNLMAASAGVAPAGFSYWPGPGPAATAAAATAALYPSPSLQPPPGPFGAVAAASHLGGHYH
The note with it: protein: recombinant; tags: N-terminal GST; dsDNA, one strand shown. An outline of the steps: (§1)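 Human transcription factors fused to GST were expressed in yeast, captured on glutathione beads, given DNA barcodes and pooled with a GST-only negative control. Pools were incubated with 200 nmole of a 16-mer random double-stranded DNA library in Tris/NaCl/DTT/glycerol buffer at room temperature for 30 min. They were then washed, crosslinked with 0.1% formaldehyde, proximity-ligated (BsaI/T4 ligase, 1 h, 37 °C), PCR-amplified and sequenced on an Illumina NextSeq500. Binding signal is each 6-mer's read frequency for a factor divided by its frequency for the GST control.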

The target of the next experiment is ETV5 (Homo sapiens, UniProt P41161 1-510). To be noted: protein: recombinant; tags: N-terminal GST; dsDNA, one strand shown. The method, boiled down:
as §1

The target in the next experiment is HSF1 (Homo sapiens, UniProt Q00613 1-529). The note with it: protein: recombinant; tags: N-terminal GST; chain copies: 3; dsDNA, one strand shown. The method, boiled down: as §1
For a further experiment, the target named is T2, SPIC (Homo sapiens, UniProt Q8N5J4 1-248).
T2 sequence: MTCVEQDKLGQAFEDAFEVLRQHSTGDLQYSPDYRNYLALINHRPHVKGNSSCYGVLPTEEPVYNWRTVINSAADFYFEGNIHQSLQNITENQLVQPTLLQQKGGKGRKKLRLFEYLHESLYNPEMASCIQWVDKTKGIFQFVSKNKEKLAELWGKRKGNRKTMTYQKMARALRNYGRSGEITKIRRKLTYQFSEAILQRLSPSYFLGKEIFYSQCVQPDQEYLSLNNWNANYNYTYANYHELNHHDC
To be noted: protein: recombinant; tags: N-terminal GST; dsDNA, one strand shown. The method, boiled down:
as §1

The next experiment addresses ELF4 (Homo sapiens, UniProt Q99607 1-663). To be noted: protein: recombinant; tags: N-terminal GST; dsDNA, one strand shown. The method, boiled down: as §1
A further experiment deals with T3, ELK4 (Homo sapiens, UniProt P28324-2 1-405).
T3 sequence: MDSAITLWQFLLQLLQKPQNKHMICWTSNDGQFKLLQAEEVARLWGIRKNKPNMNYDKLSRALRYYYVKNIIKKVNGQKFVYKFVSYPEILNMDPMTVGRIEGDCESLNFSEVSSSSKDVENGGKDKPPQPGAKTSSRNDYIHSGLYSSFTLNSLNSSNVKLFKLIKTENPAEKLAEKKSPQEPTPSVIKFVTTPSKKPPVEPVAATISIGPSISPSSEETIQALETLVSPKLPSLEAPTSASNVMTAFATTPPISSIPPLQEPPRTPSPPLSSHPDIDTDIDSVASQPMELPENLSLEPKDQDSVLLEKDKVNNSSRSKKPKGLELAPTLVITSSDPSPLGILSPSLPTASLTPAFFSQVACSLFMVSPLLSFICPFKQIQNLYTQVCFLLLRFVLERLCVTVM
To be noted: protein: recombinant; tags: N-terminal GST; dsDNA, one strand shown. An outline of the steps: as §1

The target in the next experiment is T4, ETV2 (Homo sapiens, UniProt O00321 1-342).
T4 sequence: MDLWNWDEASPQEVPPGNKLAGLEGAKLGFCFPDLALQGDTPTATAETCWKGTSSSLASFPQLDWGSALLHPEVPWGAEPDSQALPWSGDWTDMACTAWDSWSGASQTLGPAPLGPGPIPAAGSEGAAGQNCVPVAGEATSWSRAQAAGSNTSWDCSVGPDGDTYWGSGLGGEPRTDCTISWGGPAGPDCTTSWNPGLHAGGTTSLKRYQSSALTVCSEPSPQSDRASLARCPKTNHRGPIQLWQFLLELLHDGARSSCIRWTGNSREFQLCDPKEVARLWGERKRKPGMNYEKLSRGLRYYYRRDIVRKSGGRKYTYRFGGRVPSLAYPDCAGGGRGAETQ
To be noted: protein: recombinant; tags: N-terminal GST; dsDNA, one strand shown. The method, boiled down:
as §1

The target of another experiment is T5, ELF3 (Homo sapiens, UniProt P78545 1-371).
T5 sequence: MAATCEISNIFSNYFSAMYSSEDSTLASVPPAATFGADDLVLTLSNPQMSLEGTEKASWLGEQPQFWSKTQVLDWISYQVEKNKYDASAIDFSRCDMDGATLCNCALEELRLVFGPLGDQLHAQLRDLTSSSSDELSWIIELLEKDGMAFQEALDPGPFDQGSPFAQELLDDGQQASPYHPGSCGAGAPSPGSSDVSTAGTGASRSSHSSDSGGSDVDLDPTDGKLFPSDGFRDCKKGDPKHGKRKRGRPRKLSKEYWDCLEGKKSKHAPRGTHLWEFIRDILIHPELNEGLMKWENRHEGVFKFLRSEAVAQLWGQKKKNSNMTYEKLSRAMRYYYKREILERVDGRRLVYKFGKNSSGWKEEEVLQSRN
To be noted: protein: recombinant; tags: N-terminal GST; dsDNA, one strand shown. The method, boiled down: as §1

Another experiment addresses CRX (Homo sapiens, UniProt O43186 1-299). To be noted: protein: recombinant; tags: N-terminal GST; dsDNA, one strand shown. An outline of the steps: as §1
For the next experiment, the target named is ETV1 (Homo sapiens, UniProt P50549 1-477). The note with it: protein: recombinant; tags: N-terminal GST; dsDNA, one strand shown. An outline of the steps: as §1
Sequence of ETV1 (P50549 whole entry): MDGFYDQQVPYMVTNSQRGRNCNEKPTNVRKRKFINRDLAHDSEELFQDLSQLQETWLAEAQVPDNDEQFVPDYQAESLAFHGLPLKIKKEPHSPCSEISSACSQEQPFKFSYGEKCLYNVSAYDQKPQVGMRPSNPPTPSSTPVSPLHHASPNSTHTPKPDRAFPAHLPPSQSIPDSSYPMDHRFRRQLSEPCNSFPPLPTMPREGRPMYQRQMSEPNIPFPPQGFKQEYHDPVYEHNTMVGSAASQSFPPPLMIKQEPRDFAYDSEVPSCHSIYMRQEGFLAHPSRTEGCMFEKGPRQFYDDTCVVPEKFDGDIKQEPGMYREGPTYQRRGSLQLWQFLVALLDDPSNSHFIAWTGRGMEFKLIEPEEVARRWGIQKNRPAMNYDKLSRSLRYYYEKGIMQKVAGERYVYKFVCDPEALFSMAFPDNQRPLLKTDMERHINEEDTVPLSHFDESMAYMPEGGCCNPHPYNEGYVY

Sequence of ETV5 (P41161 whole entry): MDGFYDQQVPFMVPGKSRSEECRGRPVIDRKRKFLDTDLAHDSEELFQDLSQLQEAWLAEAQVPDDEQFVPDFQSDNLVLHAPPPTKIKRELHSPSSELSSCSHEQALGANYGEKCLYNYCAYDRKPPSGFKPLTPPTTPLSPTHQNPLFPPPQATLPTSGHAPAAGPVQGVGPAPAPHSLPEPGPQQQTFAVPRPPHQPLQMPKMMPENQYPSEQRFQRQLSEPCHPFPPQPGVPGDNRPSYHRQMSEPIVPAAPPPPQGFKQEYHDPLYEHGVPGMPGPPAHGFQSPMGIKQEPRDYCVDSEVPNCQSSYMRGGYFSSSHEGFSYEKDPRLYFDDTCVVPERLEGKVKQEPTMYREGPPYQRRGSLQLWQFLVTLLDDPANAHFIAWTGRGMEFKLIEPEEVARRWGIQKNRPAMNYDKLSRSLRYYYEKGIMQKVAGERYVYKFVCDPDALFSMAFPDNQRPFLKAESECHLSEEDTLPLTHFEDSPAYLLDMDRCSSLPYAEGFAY
Sequence of CRX (O43186 whole entry): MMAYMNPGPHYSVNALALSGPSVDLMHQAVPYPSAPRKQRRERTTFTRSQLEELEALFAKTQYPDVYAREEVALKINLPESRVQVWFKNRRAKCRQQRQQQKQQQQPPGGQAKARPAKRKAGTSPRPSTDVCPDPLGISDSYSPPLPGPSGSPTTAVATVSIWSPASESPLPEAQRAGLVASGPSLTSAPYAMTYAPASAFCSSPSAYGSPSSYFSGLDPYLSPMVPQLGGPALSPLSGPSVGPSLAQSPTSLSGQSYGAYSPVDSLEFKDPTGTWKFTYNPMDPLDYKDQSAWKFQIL
Sequence of ELF4 (Q99607 whole entry): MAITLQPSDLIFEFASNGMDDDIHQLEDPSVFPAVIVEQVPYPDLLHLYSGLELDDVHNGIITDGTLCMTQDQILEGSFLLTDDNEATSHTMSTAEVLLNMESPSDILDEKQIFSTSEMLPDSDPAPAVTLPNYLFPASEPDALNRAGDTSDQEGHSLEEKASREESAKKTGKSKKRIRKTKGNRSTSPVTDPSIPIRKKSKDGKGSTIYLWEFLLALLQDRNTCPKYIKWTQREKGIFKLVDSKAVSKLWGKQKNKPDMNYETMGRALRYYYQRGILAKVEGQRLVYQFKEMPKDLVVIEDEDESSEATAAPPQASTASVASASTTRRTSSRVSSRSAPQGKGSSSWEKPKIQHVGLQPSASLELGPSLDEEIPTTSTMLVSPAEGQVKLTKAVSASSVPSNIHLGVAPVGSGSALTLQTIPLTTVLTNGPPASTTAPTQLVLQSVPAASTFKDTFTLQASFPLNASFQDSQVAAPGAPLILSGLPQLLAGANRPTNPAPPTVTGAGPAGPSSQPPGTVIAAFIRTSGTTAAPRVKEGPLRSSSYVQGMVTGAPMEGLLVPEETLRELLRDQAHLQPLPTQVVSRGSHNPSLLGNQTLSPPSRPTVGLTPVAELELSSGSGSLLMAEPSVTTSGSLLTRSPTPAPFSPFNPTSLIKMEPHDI
Sequence of HSF1 (Q00613 whole entry): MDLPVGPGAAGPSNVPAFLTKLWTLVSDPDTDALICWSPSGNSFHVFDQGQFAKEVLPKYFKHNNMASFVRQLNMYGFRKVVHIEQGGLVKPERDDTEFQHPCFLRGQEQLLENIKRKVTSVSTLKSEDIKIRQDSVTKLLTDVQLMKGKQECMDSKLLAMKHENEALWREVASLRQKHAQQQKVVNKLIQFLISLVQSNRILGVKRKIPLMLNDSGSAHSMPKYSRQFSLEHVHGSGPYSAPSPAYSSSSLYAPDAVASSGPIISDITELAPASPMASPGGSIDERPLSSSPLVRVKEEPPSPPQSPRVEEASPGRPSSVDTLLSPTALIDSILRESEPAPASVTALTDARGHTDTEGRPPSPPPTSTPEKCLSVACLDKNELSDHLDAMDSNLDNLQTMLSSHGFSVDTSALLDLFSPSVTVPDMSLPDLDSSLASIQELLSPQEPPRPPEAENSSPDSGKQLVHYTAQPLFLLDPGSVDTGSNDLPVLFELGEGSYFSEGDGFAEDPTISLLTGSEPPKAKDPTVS

For the sequence ATTCTC, the binding signal in the experiment with FEV was 1.32 fold enrichment (6-mer frequency, TF over GST control); with ETV5, 1.31 fold enrichment (6-mer frequency, TF over GST control); with HSF1, 2.42 fold enrichment (6-mer frequency, TF over GST control); with SPIC, 1.15 fold enrichment (6-mer frequency, TF over GST control); with ELF4 it was 1.35 fold enrichment (6-mer frequency, TF over GST control); with ELK4 it was 1.25 fold enrichment (6-mer frequency, TF over GST control). For the same sequence, the binding signal was 1.36 fold enrichment (6-mer frequency, TF over GST control) with ETV2; 1.2 fold enrichment (6-mer frequency, TF over GST control) with ELF3; 1.69 fold enrichment (6-mer frequency, TF over GST control) in the experiment with CRX; 1.23 fold enrichment (6-mer frequency, TF over GST control) with ETV1.
For TACGCT, the binding signal with FEV is 1.32 fold enrichment (6-mer frequency, TF over GST control); with ETV5, 1.3 fold enrichment (6-mer frequency, TF over GST control); with HSF1, 1.28 fold enrichment (6-mer frequency, TF over GST control); with SPIC it was 1.21 fold enrichment (6-mer frequency, TF over GST control); in the experiment with ELF4, 1.39 fold enrichment (6-mer frequency, TF over GST control); in the experiment with ELK4 it was 1.26 fold enrichment (6-mer frequency, TF over GST control). Moreover, the binding signal in the experiment with ETV2 is 1.23 fold enrichment (6-mer frequency, TF over GST control); with ELF3, 1.29 fold enrichment (6-mer frequency, TF over GST control); in the experiment with CRX, 1.48 fold enrichment (6-mer frequency, TF over GST control); with ETV1, 1.25 fold enrichment (6-mer frequency, TF over GST control).
Turning to CTTTTT, the binding signal was 1.35 fold enrichment (6-mer frequency, TF over GST control) in the experiment with FEV; 1.28 fold enrichment (6-mer frequency, TF over GST control) with ETV5; 1.23 fold enrichment (6-mer frequency, TF over GST control) with HSF1; 1.34 fold enrichment (6-mer frequency, TF over GST control) in the experiment with SPIC; 1.43 fold enrichment (6-mer frequency, TF over GST control) with ELF4; 1.24 fold enrichment (6-mer frequency, TF over GST control) with ELK4. The binding signal in the experiment with ETV2 was 1.28 fold enrichment (6-mer frequency, TF over GST control); with ELF3, 1.58 fold enrichment (6-mer frequency, TF over GST control); with CRX, 1.25 fold enrichment (6-mer frequency, TF over GST control); with ETV1, 1.32 fold enrichment (6-mer frequency, TF over GST control).
Take TTCGTT: the binding signal in the experiment with FEV was 1.3 fold enrichment (6-mer frequency, TF over GST control); in the experiment with ETV5, 1.4 fold enrichment (6-mer frequency, TF over GST control); in the experiment with HSF1, 1.48 fold enrichment (6-mer frequency, TF over GST control); with SPIC, 1.32 fold enrichment (6-mer frequency, TF over GST control); with ELF4, 1.34 fold enrichment (6-mer frequency, TF over GST control); in the experiment with ELK4 it was 1.37 fold enrichment (6-mer frequency, TF over GST control). In addition, the binding signal is 1.46 fold enrichment (6-mer frequency, TF over GST control) with ETV2; 1.38 fold enrichment (6-mer frequency, TF over GST control) with ELF3; 1.3 fold enrichment (6-mer frequency, TF over GST control) with CRX; 1.39 fold enrichment (6-mer frequency, TF over GST control) in the experiment with ETV1.
Turning to CAATAT, the binding signal was 1.25 fold enrichment (6-mer frequency, TF over GST control) with FEV; 1.33 fold enrichment (6-mer frequency, TF over GST control) with ETV5; 1.11 fold enrichment (6-mer frequency, TF over GST control) in the experiment with HSF1; 1.23 fold enrichment (6-mer frequency, TF over GST control) in the experiment with SPIC; 1.28 fold enrichment (6-mer frequency, TF over GST control) with ELF4; 1.31 fold enrichment (6-mer frequency, TF over GST control) with ELK4. Also, the binding signal with ETV2 was 1.29 fold enrichment (6-mer frequency, TF over GST control); with ELF3, 1.28 fold enrichment (6-mer frequency, TF over GST control); in the experiment with CRX, 1.15 fold enrichment (6-mer frequency, TF over GST control); with ETV1 it was 1.27 fold enrichment (6-mer frequency, TF over GST control).
Regarding TTGATA, the binding signal was 1.13 fold enrichment (6-mer frequency, TF over GST control) with FEV; 1.15 fold enrichment (6-mer frequency, TF over GST control) in the experiment with ETV5; 1.19 fold enrichment (6-mer frequency, TF over GST control) in the experiment with HSF1; 1.36 fold enrichment (6-mer frequency, TF over GST control) with SPIC; 1.29 fold enrichment (6-mer frequency, TF over GST control) in the experiment with ELF4; 1.42 fold enrichment (6-mer frequency, TF over GST control) in the experiment with ELK4. Moreover, the binding signal with ETV2 was 1.23 fold enrichment (6-mer frequency, TF over GST control); with ELF3, 1.03 fold enrichment (6-mer frequency, TF over GST control); with CRX it was 1.53 fold enrichment (6-mer frequency, TF over GST control); with ETV1, 1.25 fold enrichment (6-mer frequency, TF over GST control).
On to TCCACA, for which the binding signal was 1.21 fold enrichment (6-mer frequency, TF over GST control) with FEV; 1.25 fold enrichment (6-mer frequency, TF over GST control) with ETV5; 1.36 fold enrichment (6-mer frequency, TF over GST control) with HSF1; 1.31 fold enrichment (6-mer frequency, TF over GST control) with SPIC; 1.27 fold enrichment (6-mer frequency, TF over GST control) in the experiment with ELF4; 1.25 fold enrichment (6-mer frequency, TF over GST control) in the experiment with ELK4. In addition, the binding signal with ETV2 was 1.17 fold enrichment (6-mer frequency, TF over GST control); with ELF3, 1.22 fold enrichment (6-mer frequency, TF over GST control); with CRX it was 1.1 fold enrichment (6-mer frequency, TF over GST control); with ETV1, 1.15 fold enrichment (6-mer frequency, TF over GST control).
